Hits are enriched below; roughly 3.9% of the tested compounds scored in any of these assays.
MITF TRPM1 HTS = activators of MITF-driven TRPM1 promoter reporter, primary screen, cell-based, SK-MEL-5, luciferase, single point | SK-MEL-5 TRPM1-promoter luciferase, 24 h; % of positive control, neutral wells = 0 | activation, % at 12.5 µM | 300,000 tested, 0.75% active | AID 588334, 2011;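 active = mean activation of at least 80% with every replicate also reaching 80%; inconclusive = mean reaches 80% but some replicate falls short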;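 also: 0% = neutral control wells and 100% = parthenolide positive control wells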
Wnt bcat act = Wnt/beta-catenin pathway activators, primary screen, cell-based, plate reader, single point | activation, % at 9.35 µM | Wnt/beta-catenin reporter cell assay, activator | AID 743398, 2014 | 300,000 tested, 1.2% active; in the data active = activation above about 30%, passing the limit was not always enough; inconclusive = no clear call, values can overlap the other calls;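 also: 0% = neutral control wells and 100% = positive control wells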
esBAF inh = Bmi1 luciferase reporter increase in mESCs, primary screen, esBAF inhibitor project, mouse ES cells, Bmi1 luciferase knock-in, single point | 24 h; 100% = twice the neutral-well signal | reporter increase, % at 12.5 µM | 350,000 tested, 2% active; in the data active = activation above about 40%; inconclusive = no clear call, values can overlap the other calls;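 also: 0% = median of the plate's neutral control wells and 100% = double that signal; a rise in the Bmi1 reporter signal indicates esBAF inhibition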
HSF1 inh = HSF1 inhibitors in luciferase reporter cells, primary screen, cell-based, NIH3T3, luminescence; NIH3T3-HGL HSE-luciferase, MG132-induced, luminescence 8 h; hits give low values; activity change, negative = inhibition, % at 7.5 µM (by protocol); 300,000 tested, 0.77% active; AID 2098, 2009;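 active = more than half of replicate wells show activity change below -50%, luminescence cut by over half; inconclusive = some wells, but at most half, below -50%; inactive = no replicate well below -50%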;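 also: luciferase reports HSF-1 transcriptional activity via heat shock element; 0% = median of DMSO wells and -100% = zero luminescence signal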
HSF1 activator = HSF-1 activators, primary screen, NIH3T3-HGL cells, MG132 stress, luminescence, single point; NIH3T3-HGL HSF-1 luciferase reporter, 8 h; 100% = twice DMSO control signal; activation, % at 9 µM; 300,000 tested, 1.7% active;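 active = mean replicate activation of at least 50% with a set share of replicates each reaching 50%; inconclusive = only one of those two conditions met; inactive = mean below 50% and too few replicates reaching it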;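 also: 0% = median of the neutral control wells and 100% = twice that signal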
An asterisk follows results filed as active; ? = inconclusive; . = no result shown; ! = not confirmed by another sample.

SMILES	MITF TRPM1 HTS	Wnt bcat act	esBAF inh	HSF1 inh	HSF1 activator
CC1(C)CC(=O)C(C(c2cccnc2)C2C(=O)CC(C)(C)CC2=O)C(=O)C1	13	.	-4	-90*	-92
CNC[C@H]1Oc2ccc(NC(=O)Nc3ccccc3)cc2C(=O)N([C@@H](C)CO)C[C@@H]1C	.	.	-2	.	.
O=C(CCl)c1ccc2c(c1)CCN2C(=O)C1CCCCC1	-13	0	.	52	71*
C[C@@H]1CN([C@@H](C)CO)C(=O)c2cc(NS(=O)(=O)c3cn(C)cn3)ccc2O[C@@H](C)CCCCO[C@H]1CN(C)C(=O)Cc1ccccc1	.	.	6	.	.
CCOC(=O)c1ccc(N/C=C/C(=O)C(C)(C)C)cc1	57	78*	.	-27	-44
O=c1c2ccccc2oc2ccccc12	.	-1	24	.	.
Cc1ccc(-c2cn3c(=O)cc(C)[nH]c3n2)cc1	61	45*	?	-19	-23
CSc1ccc(/C=N/NC(=O)c2cc(O)cc(O)c2)cc1	36	35*	1	.	.
COc1ccccc1NC(=S)N(Cc1ccco1)Cc1cc2cc(C)ccc2[nH]c1=O	-11	.	.	58	99*
COC(=O)c1ccccc1NC(=S)N(Cc1ccc2c(c1)OCO2)Cc1cc2ccc(C)cc2[nH]c1=O	5	.	-1	11	-1
COc1cc(C2c3c(oc4ccccc4c3=O)C(=O)N2Cc2ccco2)ccc1O (centres undefined)	4	.	-2	-4	-6
O=C(O)c1ccc(N/N=C/c2ccc(-c3ccccc3)cc2)cc1	92*	1	.	-9	8
COc1ccccc1-c1cn(CC[C@@H]2CC[C@@H](NC(=O)C3CC3)[C@@H](CO)O2)nn1	.	.	1	.	.
CO[C@H]1CN(C)C(=O)c2cc(NC(=O)C3CCCC3)ccc2OC[C@H](C)N(S(C)(=O)=O)C[C@H]1C	.	.	-3	.	.
COC(=O)c1nnn(CC(=O)NC(=O)Nc2ccccc2)c1C(=O)OC	10	.	.	-5	-7
CCN(c1ccccc1)S(=O)(=O)c1ccc(Cl)c(NC(=O)COC(=O)c2cccc(OC)c2O)c1	16	-2	.	53	59*
O=C(N/N=C/c1ccc(Br)o1)c1ccc2c(c1)OCCO2	61	.	.	-79*	-81
O=C(CC1CC2CCC1C2)NC1CCCCCCC1 (centres undefined)	29	12	60*	16	-11
CCn1c(CN2CCN(c3ccc(Cl)cc3)CC2)nc2ccccc21	.	.	-6	.	.
O=C(Cc1ccncc1)Nc1ccc2c(c1)[C@@H]1C[C@H](CC(=O)N3CCc4ccccc4C3)O[C@H](CO)[C@@H]1O2	.	.	2	.	.
CC(C)NC(=O)Nc1ccc2c(c1)CC(=O)N([C@@H](C)CO)C[C@H](C)[C@@H](CN(C)Cc1ccc(C(F)(F)F)cc1)O2	.	.	0	.	.
CCCSc1ncnc2c1oc1ccccc12	24	5	27	3	-12
C[C@@H]1CCCCO[C@@H](CN(C)Cc2ccc3c(c2)OCO3)[C@H](C)CN([C@@H](C)CO)C(=O)c2cc(NC(=O)Nc3ccc4c(c3)OCO4)ccc2O1	.	.	3	.	.
COC(=O)c1sc(-c2ccc(Cl)cc2)cc1NC(=O)c1ccccc1C(=O)O	.	19	.	10	36
CCc1[nH]nc2c1C1(CCN(C(=O)OCc3ccccc3)CC1)C(C#N)=C(N)O2	8	0	5	7	55*
SMILES	MITF TRPM1 HTS	Wnt bcat act	esBAF inh	HSF1 inh	HSF1 activator
CCOc1ccc(S(=O)(=O)N2CCN(C(=O)CN3C(=O)NC(C)(C)C3=O)CC2)cc1	8	47*	-10	.	.
O=C1C2CC=CCC2C(=O)N1Cc1nnc(-c2ccc(Cl)cc2)o1 (centres undefined)	25	-1	.	29	56*
CS(=O)(=O)Nc1ccc2c(c1)[C@@H]1C[C@@H](CC(=O)NCCN3CCCCC3)O[C@@H](CO)[C@@H]1O2	.	.	1	.	.
CC(C)CC1C(C#N)=C(N)Oc2n[nH]c(-c3ccccc3)c21 (centres undefined)	2	32*	0	-3	0
Cc1ccc(SCc2[nH]nc3c2C(c2ccco2)C(C#N)=C(N)O3)cc1 (centres undefined)	2	.	-7	19	29
Cc1cc(NC(=O)CSc2cn(CCNC(=O)c3ccccc3)c3ccccc23)no1	2	.	47*	0	-12

Compound activity as filed in PubChem.
